The structures appear in SMILES notation.

The assay relates to HFF. Nature of the assay: cell viability relative to DMSO control; higher = less cytotoxic. The settings on record: 1 µM; 72 h. The procedure:
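Single-dose cytotoxicity screen of the MMV Pandemic Response Box at 1 uM on human foreskin fibroblasts (HFF), 72 h at 37 C. Viability measured by MTT (OD 550 nm) and normalised to the DMSO control (% survival).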
In the case of `O=C(O)c1cc(-c2ccc(Br)cc2)nc2ccc(Cl)cc12`, the cell viability was 57.6%. Compound `NC(=O)c1cnccn1` registered a cell viability of 68.1%. Then `CCc1cc(Cc2cnc(N)nc2N)cc2c1N(C)CCC2C` (configuration not stated), with 71.9%; and `CNc1nc(=O)[nH]cc1F`, with 68.4%; and `CCCCc1ccc(-c2nc(C)c(C(=O)OC)s2)cc1`, with 63.9%. `O=C(/C=C/n1cnc(-c2cc(C(F)(F)F)cc(C(F)(F)F)c2)n1)NNc1cnccn1` showed a cell viability of 59.7%. Then `O=C(O)CSc1cc(NS(=O)(=O)c2cccc3cccnc23)c2ccccc2c1O`, with 59.6%. In turn, `O=C(CCCC(F)(F)F)N1CCC(c2nc(-c3nccs3)no2)CC1` returned a cell viability of 67.4%. In the case of `[N-]=[N+]=N[C@H]1C[C@H](n2ccc(=O)[nH]c2=O)O[C@@H]1CO` it was 69.1%; in that of `CC(C)c1cc2c(cc1S(=O)(=O)O)[C@@]1(C)CCC[C@@](C)(C(=O)O)[C@@H]1CC2`, 64.8%. On to `O=C(Nc1ccc(F)cc1)c1nn(-c2ccccc2)c(=O)cc1Cl`, for which the cell viability stood at 71%. In the case of `O=C(CP(=O)(O)O)NCCc1cccc(Oc2ccccc2)c1` it was 65.7%.

Turning to `O=[N+]([O-])c1cn(Cc2nc(O)nc(O)c2Br)cn1`, the cell viability is 70.3%. Then `O=C(c1ccccc1)N1CCN(c2ccccc2NC(=O)C(Cl)(Cl)Cl)CC1`, with 65%; and `O=[N+]([O-])/C(Br)=C/c1ccc(Br)o1`, with 63.2%; and `O=C(Nc1ccc(N2CCN(C(=O)c3ccccc3)CC2)cc1)c1ccc2c(c1)OCO2`, with 60.1%. Compound `NC(=O)c1cnc2ccc(S(=O)(=O)c3ccccc3)cc2c1Nc1ccc(O)cc1` registered a cell viability of 59.5%. Then `O=C(Nc1ccccc1C(=O)O)c1cccc(Oc2ccccc2)c1`, with 67.4%. In turn, `O=C(NC(=O)N1CCCc2ccccc21)c1ccc(Cl)cc1Cl` displayed a cell viability of 70.2%. In the case of `NC(=O)[C@@H]1CC[C@@H]2CN1C(=O)N2OS(=O)(=O)O` it was 69.1%.

Take `Oc1cc(-c2cccc3ccccc23)[nH]n1`: the cell viability was 66.8%.

Take `CC(Cc1ccccc1)C(=O)Nc1ccc(Cl)cc1C(=O)O` (configuration not stated): the cell viability amounted to 65%. In the case of `Nc1cc(-c2nc3ccccc3[nH]2)n[nH]c1=O` it was 67.1%. In the case of `C[C@H]1COc2c(N3CCN(C)CC3)c(F)cc3c(=O)c(C(=O)O)cn1c23` it was 66%; in that of `CCc1cc(CCCOc2c(C)cc(-c3noc(C(F)(F)F)n3)cc2C)on1`, 69.3%. The compound `N=C(N)NCCCCC(=O)Nc1cc(C(F)(F)F)cc(NC(=O)c2cc(C(=O)Nc3cc(C(F)(F)F)cc(NC(=O)CCCCNC(=N)N)c3O[C@@H]3CCNC3)ncn2)c1O[C@@H]1CCNC1` displayed a cell viability of 57.6%. Then `O=P(O)(O)C(CCCc1cccc(Oc2ccccc2)c1)S(=O)(=O)O` (configuration not stated), with 74.4%. In the case of `COc1cccc(N2CCN(C3=Nc4c(F)cccc4[C@H](CC(=O)O)N3c3cc(C(F)(F)F)ccc3OC)CC2)c1` it was 55.7%. As for `O=C(NC(=O)N1CCCc2ccccc21)c1cccc(Cl)c1`, the cell viability was 75.5%. In the case of `C=C[C@]1(C)C[C@@H](OC(=O)CS[C@@H]2C[C@H]3CC[C@@H](C2)N3C)[C@]2(C)[C@H](C)CC[C@]3(CCC(=O)[C@H]32)[C@@H](C)[C@@H]1O` it was 72.2%. The compound `CCNC(=O)Nc1cc2c(-c3ccnc(C)c3)ccc(CNC(=O)OC)c2cn1` yielded a cell viability of 62.7%. As to `COc1cc(C)c2c(Oc3cccc(C(F)(F)F)c3)c(OC)cc(NC(C)CCCN)c2n1` (configuration not stated), the cell viability came to 61.2%.

`COc1cc(Cc2cc(N)nc(N)n2)cc(OC)c1OC` came in with a cell viability of 65.1%. `CC(C)(C)NC(=O)N[C@H](C(=O)N1C[C@H]2[C@@H]([C@H]1C(=O)NC(CC1CCC1)C(=O)C(N)=O)C2(C)C)C(C)(C)C` (some centres not stated): the cell viability worked out at 63.4%.

`O=C(Nc1ccc(-c2ccccc2)cc1)C1=C(O)C(Cc2ccccc2)OC1=O` (configuration not stated) gave a cell viability of 69.3%.

Compound `C[C@H](Cn1cnc2c(N)ncnc21)OCP(=O)(O)O` registered a cell viability of 58.1%. Then `O=S(=O)(NCB(O)O)c1ccc(-c2nnn[nH]2)cc1C(F)(F)F`, with 70.9%.

As a reminder, the cell viability is the share of living cells, or the viability signal relative to a control.

Source of the values: the supplement of paper PMC10941209.
